Some test systems named below: SR leukemia; RPMI-8226 leukemia; OVCAR-8 ovarian; OVCAR-5 ovarian; OVCAR-4 ovarian; SK-OV-3 ovarian; IGROV1 ovarian; OVCAR-3 ovarian; HS 578T breast; NCI/ADR-RES ovarian; T-47D breast; BT-549 breast; MDA-MB-435 melanoma; SW-620 colon; MCF7 breast; HCT-116 colon; HCC-2998 colon; KM12 colon.
Holding throughout (experiment): NCI-60 one-dose screen, 48 h (100 = growth as untreated, 0 = no growth, -100 = all killed)
Conditions in all cases: 10 µM unless noted

The structures appear in SMILES notation. The panel holds about 83,000 compounds, 20% with a hit somewhere; the sample as a whole holds those more often.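 Step 1: grow cells in 96-well plates. Step 2: add test compound at a single concentration. Step 3: incubate 48 h. Step 4: record percent growth.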 Values without a mark were called inactive. Activity calls are given as the source filed them. The calls were made as follows: active = growth percent below 10; inactive = the rest.

Take `COc1ccc(C(=O)c2ccc(C)cc2)c(OC)c1OC`: the growth in the assay with SR leukemia was 56.6%; in the assay with RPMI-8226 leukemia it was 88.7%; with OVCAR-8 ovarian, 90.4%; in the assay with OVCAR-5 ovarian, 93%; with OVCAR-4 ovarian it was 99.7%; in the assay on SK-OV-3 ovarian, 79.3%. In addition, the growth in the assay with IGROV1 ovarian is 71.6%; in the assay with OVCAR-3 ovarian it was 66.7%; with HS 578T breast, 86.9%; with NCI/ADR-RES ovarian it was 45.2%; with T-47D breast, 90%; with BT-549 breast, 86.7%. In addition, the growth in the assay with MDA-MB-435 melanoma was -25.2% (active); with SW-620 colon it was 33.6%; with MCF7 breast, 72.2%; in the assay with HCT-116 colon, 58.4%; with HCC-2998 colon, 75.9%; in the assay with KM12 colon, 47.2%.

Take `Cn1cc(-c2csc(-c3cn(CCN)c4ccc(F)cc34)n2)c2cccnc21`: the growth was 2.79% (active) in the assay with SR leukemia; 67.9% with RPMI-8226 leukemia; 72.1% in the assay with OVCAR-8 ovarian; 80.2% in the assay on OVCAR-5 ovarian; 54.6% with OVCAR-4 ovarian; 78% with SK-OV-3 ovarian. Also, the growth in the assay with IGROV1 ovarian is 39.6%; in the assay with OVCAR-3 ovarian, 84.1%; with HS 578T breast, 77.9%; with NCI/ADR-RES ovarian, 78.3%; in the assay with T-47D breast, 19%; in the assay with BT-549 breast, 89.1%. The growth was 53.5% with MDA-MB-435 melanoma; 52.6% with SW-620 colon; 36.2% in the assay with MCF7 breast; 77.1% in the assay on HCT-116 colon; 91.1% in the assay with HCC-2998 colon; 47.7% in the assay on KM12 colon.

In the case of `C=C(C)[C@@H]1CC[C@]2(C)[C@H](CC=C3[C@@H]4CC(C)(C)CC[C@]4(C=O)CC[C@]32C)[C@@]1(C)CCCN`, the growth with SR leukemia was -31.5% (active); with RPMI-8226 leukemia, 14.2%; in the assay on OVCAR-8 ovarian it was 77.8%; with OVCAR-5 ovarian it was 91.8%; in the assay on OVCAR-4 ovarian, 85.7%; with SK-OV-3 ovarian it was 94.2%. For the same compound, the growth with IGROV1 ovarian is 88.4%; with OVCAR-3 ovarian it was 80.1%; in the assay with HS 578T breast, 96%; in the assay on NCI/ADR-RES ovarian, 87.2%; with T-47D breast, 79.1%; with BT-549 breast it was 87.3%. In addition, the growth in the assay on MDA-MB-435 melanoma was 95.1%; in the assay on SW-620 colon, 29.5%; with MCF7 breast, 39%; in the assay on HCT-116 colon it was 22.9%; in the assay on HCC-2998 colon, 40.1%; with KM12 colon it was 77.3%.

With `NC(Cc1ccc(O)cc1)C(=O)N/N=C/c1ccccc1O` (centres undefined), the growth with SR leukemia was 82.5%; with RPMI-8226 leukemia it was 103%; in the assay on OVCAR-8 ovarian, 96.2%; in the assay with OVCAR-5 ovarian it was 110%; in the assay on OVCAR-4 ovarian, 90.1%; in the assay with SK-OV-3 ovarian, 113%. The growth in the assay on IGROV1 ovarian is 92.8%; with OVCAR-3 ovarian it was 103%; with HS 578T breast, 107%; in the assay with NCI/ADR-RES ovarian, 102%; with T-47D breast, 98.1%; in the assay with BT-549 breast, 95.4%. Further, the growth in the assay with MDA-MB-435 melanoma was 108%; in the assay with SW-620 colon it was 107%; in the assay with MCF7 breast, 96.2%; in the assay on HCT-116 colon it was 97.2%; in the assay with HCC-2998 colon it was 100%; in the assay with KM12 colon, 97.6%.

Turning to `O=S(=O)(NCCNc1cc(-c2cn(-c3ccccc3)nc2-c2cccc(O)c2)ccn1)c1ccc(Cl)cc1`, the growth in the assay on SR leukemia is 2.36% (active); with RPMI-8226 leukemia, 12.8%; with OVCAR-8 ovarian it was 31%; in the assay with OVCAR-5 ovarian it was 63.4%; in the assay on OVCAR-4 ovarian, 38.2%; with SK-OV-3 ovarian, 53.5%. The growth with IGROV1 ovarian is 44.4%; in the assay with OVCAR-3 ovarian, 43.2%; with HS 578T breast it was 21.2%; with NCI/ADR-RES ovarian it was 29.1%; in the assay with T-47D breast it was 14.4%; with BT-549 breast, 50.7%. The growth with MDA-MB-435 melanoma is 23.3%; with SW-620 colon it was 32.8%; in the assay on MCF7 breast, 14.9%; in the assay on HCT-116 colon it was 20.4%; in the assay on HCC-2998 colon, -42.8% (active); in the assay on KM12 colon, 19.4%.

Regarding `CCc1ccccc1NC(=O)c1sc2nc3c(cc2c1N)CCCC3`, the growth in the assay on SR leukemia is 9.86% (active); in the assay with RPMI-8226 leukemia it was 46.1%; in the assay on OVCAR-8 ovarian, 52.3%; in the assay on OVCAR-5 ovarian, 79.3%; in the assay on OVCAR-4 ovarian, 66.8%; with SK-OV-3 ovarian, 38.8%. For the same compound, the growth in the assay with IGROV1 ovarian is 64.8%; in the assay with OVCAR-3 ovarian it was 23.8%; in the assay on HS 578T breast, 29.9%; in the assay on NCI/ADR-RES ovarian, 19.9%; in the assay with T-47D breast it was 34.6%; in the assay with BT-549 breast, 48.4%. In addition, the growth is 1.18% (active) in the assay with MDA-MB-435 melanoma; 26.7% in the assay on SW-620 colon; 19.8% in the assay on MCF7 breast; 18.7% with HCT-116 colon; 78.9% with HCC-2998 colon; 27.9% in the assay on KM12 colon.

Take `Cn1cc(-c2csc(-c3cn(CCN)c4ccc(Br)cc34)n2)c2cccnc21`: the growth in the assay on SR leukemia was 9.41% (active); in the assay with RPMI-8226 leukemia, 59.5%; in the assay on OVCAR-8 ovarian, 76.5%; in the assay on OVCAR-5 ovarian, 76.5%; in the assay on OVCAR-4 ovarian, 54.3%; in the assay on SK-OV-3 ovarian, 91.6%. Moreover, the growth is 38.8% in the assay with IGROV1 ovarian; 72.5% with OVCAR-3 ovarian; 74.5% in the assay on HS 578T breast; 86.4% in the assay with NCI/ADR-RES ovarian; 45.5% in the assay on T-47D breast; 93.2% in the assay with BT-549 breast. For the same compound, the growth in the assay on MDA-MB-435 melanoma is 91.1%; with SW-620 colon, 21.1%; in the assay on MCF7 breast, 20.9%; in the assay on HCT-116 colon, 58.7%; in the assay on HCC-2998 colon, 97.9%; in the assay on KM12 colon it was 71.8%.

Take `CCN1CCN(c2nc(C)cc(N(CCCNc3ccnc4cc(Cl)ccc34)Cc3ccco3)n2)CC1`: the growth is -16.5% (active) in the assay on SR leukemia; 8.04% (active) in the assay with RPMI-8226 leukemia; 58.5% in the assay on OVCAR-8 ovarian; 79.7% in the assay on OVCAR-5 ovarian; 59.7% in the assay with OVCAR-4 ovarian; 97.2% in the assay on SK-OV-3 ovarian. Also, the growth is 51.2% in the assay on IGROV1 ovarian; 53% in the assay with OVCAR-3 ovarian; 70.3% in the assay with HS 578T breast; 55.8% in the assay with NCI/ADR-RES ovarian; 68.4% in the assay on T-47D breast; 54.5% with BT-549 breast. For the same compound, the growth in the assay with MDA-MB-435 melanoma is 4.03% (active); with SW-620 colon, 39.3%; in the assay with MCF7 breast, 32.3%; with HCT-116 colon it was 42.5%; with HCC-2998 colon, 88%; in the assay with KM12 colon, 67.9%.

(Values after PubChem BioAssay (NCI).)
